Changes are numbered by the printed parent chain.
Experiments:
Assay in all cases: protein-binding microarray (PBM); PBM: ~300 nM protein, 6 mM HEPES pH 7.8, 80 mM KCl, 0.5 mM EDTA, 0.5 mM EGTA, 6% glycerol, 35 ng/ul poly-dIdC, 1% milk, 1 h, room temperature; Ap Aiptasia and Nv Nematostella (sea anemones) / Co Capsaspora / Aq Amphimedon (sponge) / Dm Drosophila / Hu human; RHD is the Rel homology domain; high values mean tight binding
Conditions in all cases: dsDNA, one strand shown
GST-Ap-NF-kB RHD = target: T1, GST-Ap-NF-kB RHD (Exaiptasia pallida (Aiptasia), UniProt A0A913YAJ5 2-422)
T1 sequence: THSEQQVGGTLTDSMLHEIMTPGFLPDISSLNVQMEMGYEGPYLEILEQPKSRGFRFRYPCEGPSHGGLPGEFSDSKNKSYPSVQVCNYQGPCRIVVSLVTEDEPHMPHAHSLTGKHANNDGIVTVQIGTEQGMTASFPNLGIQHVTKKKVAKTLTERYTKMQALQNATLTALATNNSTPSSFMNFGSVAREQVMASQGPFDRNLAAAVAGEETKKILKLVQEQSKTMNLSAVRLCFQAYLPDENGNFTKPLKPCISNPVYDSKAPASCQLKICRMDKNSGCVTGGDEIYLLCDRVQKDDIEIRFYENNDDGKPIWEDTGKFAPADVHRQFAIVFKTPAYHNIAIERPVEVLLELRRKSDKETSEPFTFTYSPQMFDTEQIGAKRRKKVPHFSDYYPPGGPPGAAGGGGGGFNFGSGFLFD

[1] = target: T2, GST-Nv-NF-kB (Cys allele) (Nematostella vectensis, UniProt E5G601 2-411)
T2 sequence: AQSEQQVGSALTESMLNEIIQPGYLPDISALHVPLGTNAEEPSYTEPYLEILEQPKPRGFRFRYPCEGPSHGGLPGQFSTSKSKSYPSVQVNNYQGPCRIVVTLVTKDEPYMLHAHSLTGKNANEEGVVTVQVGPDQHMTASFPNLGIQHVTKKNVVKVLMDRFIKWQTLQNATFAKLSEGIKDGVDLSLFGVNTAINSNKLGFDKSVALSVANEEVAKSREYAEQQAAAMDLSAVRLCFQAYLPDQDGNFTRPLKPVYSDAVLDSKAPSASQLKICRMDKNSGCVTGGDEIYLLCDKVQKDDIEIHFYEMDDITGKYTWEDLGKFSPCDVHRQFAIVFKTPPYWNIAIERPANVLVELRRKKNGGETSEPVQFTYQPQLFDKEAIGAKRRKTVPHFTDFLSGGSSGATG

[2] = target: T3, GST-Nv-NF-kB (Ser allele) (Nematostella vectensis, UniProt A7UNT2 2-411)
T3 sequence: T2 sequence with Q21R, C66S, S207N, E215Q, V217A, E225K, A268E, D399E

GST-Co-NF-kB = target: T4, GST-Co-NF-kB (Capsaspora owczarzaki, UniProt F1ARL5 200-546)
T4 sequence: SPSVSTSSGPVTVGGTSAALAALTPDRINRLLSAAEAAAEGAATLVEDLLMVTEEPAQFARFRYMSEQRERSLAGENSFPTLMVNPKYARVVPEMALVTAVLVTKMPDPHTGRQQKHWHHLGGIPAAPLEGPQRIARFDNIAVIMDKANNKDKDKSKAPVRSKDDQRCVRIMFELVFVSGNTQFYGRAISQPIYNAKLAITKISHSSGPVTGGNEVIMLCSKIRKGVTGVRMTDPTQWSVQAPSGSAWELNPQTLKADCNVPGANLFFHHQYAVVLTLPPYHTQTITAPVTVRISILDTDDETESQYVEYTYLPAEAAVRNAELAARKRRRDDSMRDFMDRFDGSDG

GST-Dm-Relish = target: T5, GST-Dm-Relish (Drosophila melanogaster, UniProt Q94527 99-473)
T5 sequence: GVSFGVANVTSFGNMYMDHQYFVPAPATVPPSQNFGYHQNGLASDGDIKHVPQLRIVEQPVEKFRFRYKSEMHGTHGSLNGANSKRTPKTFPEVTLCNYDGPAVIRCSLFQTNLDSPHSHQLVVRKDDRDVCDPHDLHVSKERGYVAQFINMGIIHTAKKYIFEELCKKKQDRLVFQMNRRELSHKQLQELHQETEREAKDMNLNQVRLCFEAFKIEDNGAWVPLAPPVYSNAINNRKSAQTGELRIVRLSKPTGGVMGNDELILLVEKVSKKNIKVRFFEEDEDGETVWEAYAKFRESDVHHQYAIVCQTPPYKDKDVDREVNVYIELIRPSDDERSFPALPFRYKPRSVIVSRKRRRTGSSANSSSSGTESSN

GST-Aq-NF-kB = target: T6, GST-Aq-NF-kB (Amphimedon queenslandica, UniProt A9Y5G7 2-389)
T6 sequence: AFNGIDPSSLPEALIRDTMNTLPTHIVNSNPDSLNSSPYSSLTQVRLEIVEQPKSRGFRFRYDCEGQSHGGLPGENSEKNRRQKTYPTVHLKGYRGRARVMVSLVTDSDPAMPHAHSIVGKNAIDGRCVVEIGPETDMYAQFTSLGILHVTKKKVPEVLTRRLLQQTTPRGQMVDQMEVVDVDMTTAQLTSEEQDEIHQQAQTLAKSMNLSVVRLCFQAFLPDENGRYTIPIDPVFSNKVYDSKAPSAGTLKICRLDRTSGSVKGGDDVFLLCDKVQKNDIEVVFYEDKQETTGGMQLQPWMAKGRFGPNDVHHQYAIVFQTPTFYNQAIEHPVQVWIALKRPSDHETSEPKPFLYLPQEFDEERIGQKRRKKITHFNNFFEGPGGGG

GST-Hu-p50 = GST-Hu-p50 (Homo sapiens, UniProt P19838 7-356)
GST-Hu-p50, sequence (P19838 7-356): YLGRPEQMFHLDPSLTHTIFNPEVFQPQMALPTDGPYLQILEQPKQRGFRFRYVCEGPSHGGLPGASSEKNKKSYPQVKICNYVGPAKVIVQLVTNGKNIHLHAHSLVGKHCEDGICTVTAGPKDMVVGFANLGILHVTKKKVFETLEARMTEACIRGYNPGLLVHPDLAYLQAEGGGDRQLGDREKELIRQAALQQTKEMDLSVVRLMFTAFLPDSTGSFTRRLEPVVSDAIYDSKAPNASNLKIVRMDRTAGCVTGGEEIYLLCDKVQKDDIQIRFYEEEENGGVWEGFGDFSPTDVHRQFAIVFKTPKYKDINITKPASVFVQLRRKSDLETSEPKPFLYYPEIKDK

CCGATTAACATCACGGGGAAATCTGATGTTAATCGGGTCTTGATTCGCTTGACGCTGCTG
binding signal (GST-Ap-NF-kB RHD): 7.76 z-score
binding signal [1]: 8.56 z-score
binding signal [2]: 10.6 z-score
binding signal (GST-Co-NF-kB): 10.1 z-score
binding signal (GST-Dm-Relish): 6.19 z-score
binding signal (GST-Aq-NF-kB): 6.37 z-score
binding signal (GST-Hu-p50): 6.25 z-score

CCGATTAACATCAATTTTTCCCGTGATGTTAATCGGGTCTTGATTCGCTTGACGCTGCTG
binding signal (GST-Ap-NF-kB RHD): 3.39 z-score
binding signal [1]: 4.95 z-score
binding signal [2]: 6.62 z-score
binding signal (GST-Co-NF-kB): 6.5 z-score
binding signal (GST-Dm-Relish): 2.16 z-score
binding signal (GST-Aq-NF-kB): 4.56 z-score
binding signal (GST-Hu-p50): 3.66 z-score

CCGATTAACATCAAGATTTCCCCTGATGTTAATCGGGTCTTGATTCGCTTGACGCTGCTG
binding signal (GST-Ap-NF-kB RHD): 8.78 z-score
binding signal [1]: 10.4 z-score
binding signal [2]: 13.2 z-score
binding signal (GST-Co-NF-kB): 9.09 z-score
binding signal (GST-Dm-Relish): 6.87 z-score
binding signal (GST-Aq-NF-kB): 7.44 z-score
binding signal (GST-Hu-p50): 7.38 z-score

CCGATTAACATCAAAAAATTCCCTGATGTTAATCGGGTCTTGATTCGCTTGACGCTGCTG
binding signal (GST-Ap-NF-kB RHD): 6.84 z-score
binding signal [1]: 10.3 z-score
binding signal [2]: 9.33 z-score
binding signal (GST-Co-NF-kB): 5.79 z-score
binding signal (GST-Dm-Relish): 8.53 z-score
binding signal (GST-Aq-NF-kB): 8.5 z-score
binding signal (GST-Hu-p50): 6.48 z-score

CCGATTAACATCAGGGAAGCCCCTGATGTTAATCGGGTCTTGATTCGCTTGACGCTGCTG
binding signal (GST-Ap-NF-kB RHD): 9.42 z-score
binding signal [1]: 10.8 z-score
binding signal [2]: 7.12 z-score
binding signal (GST-Co-NF-kB): 1.97 z-score
binding signal (GST-Dm-Relish): 10.3 z-score
binding signal (GST-Aq-NF-kB): 9.75 z-score
binding signal (GST-Hu-p50): 6.02 z-score

CCGATTAACATCACAATCCCCCCTGATGTTAATCGGGTCTTGATTCGCTTGACGCTGCTG
binding signal (GST-Ap-NF-kB RHD): 8.13 z-score
binding signal [1]: 5.61 z-score
binding signal [2]: 6.37 z-score
binding signal (GST-Co-NF-kB): 5.89 z-score
binding signal (GST-Dm-Relish): 5.35 z-score
binding signal (GST-Aq-NF-kB): 5.25 z-score
binding signal (GST-Hu-p50): 6.19 z-score

CCGATTAACATCAAAAATCCCAATGATGTTAATCGGGTCTTGATTCGCTTGACGCTGCTG
binding signal (GST-Ap-NF-kB RHD): 2.79 z-score
binding signal [1]: 3.4 z-score
binding signal [2]: 2.4 z-score
binding signal (GST-Co-NF-kB): 1.58 z-score
binding signal (GST-Dm-Relish): 6.98 z-score
binding signal (GST-Aq-NF-kB): 3.37 z-score
binding signal (GST-Hu-p50): 3.32 z-score

CCGATTAACATCAGGAAGCCCCCTGATGTTAATCGGGTCTTGATTCGCTTGACGCTGCTG
binding signal (GST-Ap-NF-kB RHD): 6.62 z-score
binding signal [1]: 5.72 z-score
binding signal [2]: 3.93 z-score
binding signal (GST-Co-NF-kB): 1.49 z-score
binding signal (GST-Dm-Relish): 7.8 z-score
binding signal (GST-Aq-NF-kB): 7.03 z-score
binding signal (GST-Hu-p50): 5.74 z-score

CCGATTAACATCACATTTTCCCCTGATGTTAATCGGGTCTTGATTCGCTTGACGCTGCTG
binding signal (GST-Ap-NF-kB RHD): 6.76 z-score
binding signal [1]: 8.07 z-score
binding signal [2]: 10.5 z-score
binding signal (GST-Co-NF-kB): 9.7 z-score
binding signal (GST-Dm-Relish): 3.97 z-score
binding signal (GST-Aq-NF-kB): 5.38 z-score
binding signal (GST-Hu-p50): 6.01 z-score

Reference: paper PMC5700166
